Source: PubChem BioAssay (NCATS)
Inconclusive results are not listed. Where a call stands in place of a potency, no number is given. Values without a mark were called inactive. Calls of active or inactive are those of the source. The call rests on the fitted dose curve; in most records, active means well fitted curve in the direction sought with a large enough effect; inconclusive means small, poorly fitted or top-dose-only effect, or another doubt; inactive means no such curve, though single readings can be large; an effect the other way counts as inactive or inconclusive.

How the values were obtained:
[1] = P-glycoprotein substrates identified in KB-3-1 adenocarcinoma cell line, qHTS therapeutic library screen (AID 1346986); further: nearly all actives have a fitted effect of over 60% in size
Procedure, shortened: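 Viability by CellTiter-Glo after 72 h compound exposure at 37 degree C, 5% CO2. Cytotoxic call: curve class -1.1 to -2.4, maximum response >50%, AC50 < 10 uM, compared across KB-3-1 and P-gp-overexpressing KB-8-5-11.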

[2] = P-glycoprotein substrates identified in KB-8-5-11 adenocarcinoma cell line, qHTS therapeutic library screen (AID 1346987); further: nearly all actives have a fitted effect of over 65% in size; on activity change, negative = cytotoxicity: series mostly up to about 44 µM
Procedure, shortened: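 Human cervical adenocarcinoma KB-8-5-11 cells, selected in colchicine to over-express P-gp and assayed without it, were exposed for 72 h to titrated compounds. An ATP-based luminescent viability signal gave AC50.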

## CCc1nn(CCO)c(CC)c1Oc1cc(C#N)cc(C#N)c1
[1]
  Potency: inactive
[2]
  Potency: inactive

## CC(=O)OC[C@@]12C(=O)C[C@@H](C)[C@]3(C[C@@H](c4ccoc4)OC3=O)[C@H]1CC[C@H](OC(C)=O)[C@]21CO1
[1]
  Potency: inactive
[2]
  Potency: inactive

## NC[C@@H]1O[C@@H](O[C@@H]2[C@@H](O[C@@H]3O[C@H](CO)[C@@H](O)[C@H]3O)[C@H](O)[C@@H](N)C[C@H]2N)[C@@H](N)[C@H](O)[C@H]1O
[1]
  outcome: inactive [at 9.29 µM]
[2]
  outcome: inactive [at 9.29 µM]

## CC1(C)CC[C@]2(C(=O)O[C@@H]3O[C@H](CO[C@@H]4O[C@H](CO)[C@@H](O)[C@H](O)[C@H]4O)[C@@H](O)[C@H](O[C@@H]4O[C@H](CO)[C@@H](O)[C@H](O)[C@H]4O)[C@H]3O)CC[C@]3(C)C(=CCC4[C@@]5(C)CC[C@H](O[C@@H]6OC[C@@H](O)[C@H](O)[C@H]6O)[C@@](C)(C(=O)O)C5CC[C@]43C)[C@@H]2C1 (some centres not stated)
[1]
  outcome: inactive [at 9.29 µM]
[2]
  activity change, negative = cytotoxicity: 2.51% [at 9.29 µM]

## O=C(O)/C=C/c1ccc2occc2c1O[C@@H]1O[C@H](CO)[C@@H](O)[C@H](O)[C@H]1O
[1]
  Potency: inactive
[2]
  Potency: inactive

## Cn1cc(Nc2cnccc2C(=O)O)c2cccnc21
[1]
  Potency: inactive
[2]
  Potency: inactive

## COC(=O)[C@]1(Cc2ccc(O)c(CC=C(C)C)c2)OC(=O)C(O)=C1c1ccc(O)cc1
[1]
  Potency: inactive
[2]
  Potency: inactive

## COC(=O)C1=COC(OC2OC(CO)C(O)C(O)C2O)C2C(COC(=O)/C=C/c3ccc(O)c(O)c3)C(O)C(O)C12 (configuration not stated)
[1]
  Potency: inactive
[2]
  Potency: inactive

## CC(=O)/C=C/C1C(C)CC(O[C@@H]2O[C@H](CO)[C@@H](O)[C@H](O)[C@H]2O)CC1(C)C (some centres not stated)
[1]
  Potency: inactive
[2]
  Potency: inactive

## C=C1CCC2C(C)(C(=O)OC)CCCC2(C)C1CCC1=CCOC1=O (configuration not stated)
[1]
  Potency: inactive
[2]
  Potency: inactive

## C=C1[C@H]2CCC3[C@]4(C)CCC[C@@](C)(C(=O)O)C4CC[C@]3(C2)[C@H]1OC(C)=O (some centres not stated)
[1]
  Potency: inactive
[2]
  Potency: inactive

## CC(C)CC[C@@H](O)[C@](C)(O)[C@H]1CC[C@@]2(O)C3=CC(=O)[C@@H]4C[C@@H](O)[C@@H](O)C[C@]4(C)[C@H]3CC[C@]12C
[1]
  Potency: inactive
[2]
  Potency: inactive

## OCC1=C[C@@H](O)[C@@H]2C=CO[C@@H](O[C@@H]3O[C@H](CO)[C@@H](O)[C@H](O)[C@H]3O)[C@H]12
[1]
  Potency: inactive
[2]
  Potency: inactive

## CC1(CO)CC(O)C2(C)CCC3(C)C(=CCC4C5(C=O)CCC(OC6OC(C(=O)O)C(O)C(O)C6OC6OC(C(=O)O)C(O)C(O)C6O)C(C)(C)C5CCC43C)C2C1 (configuration not stated)
[1]
  outcome: inactive [at 9.29 µM]
[2]
  outcome: inactive [at 9.29 µM]

## CC(=O)OC1C(C)C2C(OC3OC(CO)C(O)C(O)C3O)OC=C(C(=O)O)C2C1OC(=O)c1ccccc1 (configuration not stated)
[1]
  Potency: inactive
[2]
  Potency: inactive

## C/C=C/C=C/C=C/C(=O)N(C)C(C(=O)NC(C)C(=O)N1CCCC1C(N)=O)C(C)C (configuration not stated)
[1]
  Potency: inactive
[2]
  Potency: inactive

## COc1cc(CCCO)ccc1O[C@@H]1O[C@H](CO)[C@@H](O)[C@H](O)[C@H]1O
[1]
  Potency: inactive
[2]
  Potency: inactive

## O=C(c1c2ccccc2cc2ccccc12)N1CCC(N2CCC[C@@H](C(=O)N3CCOCC3)C2)CC1
[1]
  Potency: inactive
[2]
  Potency: inactive

## Cc1ccc(-c2c(-c3nn(C)c4ncnc(N5CCC(N6CCCCC6)C5)c34)cnn2C)cc1 (configuration not stated)
[1]
  Potency: inactive
[2]
  Potency: inactive

## C=CCc1ccc(O[C@@H]2O[C@H](CO)[C@@H](O)[C@H](O)[C@H]2O)c(O[C@@H]2O[C@H](CO)[C@@H](O)[C@H](O)[C@H]2O)c1
[1]
  Potency: inactive
[2]
  Potency: inactive

## CC1=CC[C@@]2(C)CC[C@@](O)(C(C)C)[C@@H]2[C@@H](O)C1
[1]
  Potency: inactive
[2]
  Potency: inactive

## CCC(C)C(C(=O)O)N1Cc2c(OCC=C(C)C)c(C)c(OC)c(C(=O)O)c2C1=O (configuration not stated)
[1]
  Potency: inactive
[2]
  Potency: inactive

## COc1c2cc(c(O[C@@H]3O[C@H](CO)[C@@H](O)[C@H](O)[C@H]3O)c1OC)CCCCC(O)CCc1ccc(O)c-2c1 (some centres not stated)
[1]
  Potency: inactive
[2]
  Potency: inactive

## CC1CC=C2C1CC1(O)C(=O)CC2(C)C1(C)CO (configuration not stated)
[1]
  Potency: inactive
[2]
  Potency: inactive

## C=CCC1=C[C@]2(OC)[C@H](C)[C@@H](c3ccc(OC)c(OC)c3)O[C@]2(OC)CC1=O
[1]
  Potency: inactive
[2]
  Potency: inactive

## CC(=O)O[C@H]1[C@H](O[C@H]2CC[C@]34C[C@]35CC[C@]3(C)[C@@H]([C@@]6(C)CC[C@@H](C(C)(C)O)O6)[C@@H](O)C[C@@]3(C)[C@@H]5C[C@H](O[C@@H]3O[C@H](CO)[C@@H](O)[C@H](O)[C@H]3O)[C@H]4C2(C)C)OC[C@@H](OC(C)=O)[C@@H]1O
[1]
  Potency: inactive
[2]
  Potency: inactive

## CC(C)=CCC/C(C)=C/CO[C@@H]1O[C@H](CO[C@@H]2OC[C@](O)(CO)[C@H]2O)[C@@H](O)[C@H](O)[C@H]1O
[1]
  Potency: inactive
[2]
  Potency: inactive

## COC(=O)C1=COC(OC2OC(CO)C(O)C(O)C2O)C2C(C)CC(=O)C12O (configuration not stated)
[1]
  Potency: inactive
[2]
  Potency: inactive

## Cc1ccc(-n2nc(C(C)(C)C)cc2NC(=O)Nc2cc(COc3cccnc3)[nH]n2)cc1
[1]
  Potency: inactive
[2]
  Potency: inactive

## COc1cc(CC2COC(c3ccc(OC4OC(CO)C(O)C(O)C4O)c(OC)c3)C2CO)ccc1O (configuration not stated)
[1]
  Potency: inactive
[2]
  Potency: inactive

## CCCN(CCN1CCN(c2ccccc2OC)CC1)C1CCc2ncsc2C1 (configuration not stated)
[1]
  Potency: inactive
[2]
  Potency: inactive

## CC(C)=CCC[C@](C)(O[C@@H]1O[C@H](CO[C@@H]2O[C@@H](CO)[C@H](O)[C@H]2O)[C@@H](O)[C@H](O)[C@H]1O)[C@H]1CC[C@]2(C)[C@@H]1[C@H](O)C[C@@H]1[C@@]3(C)CC[C@H](O[C@@H]4O[C@H](CO)[C@@H](O)[C@H](O)[C@H]4O[C@@H]4O[C@H](CO)[C@@H](O)[C@H](O)[C@H]4O)C(C)(C)[C@@H]3CC[C@]12C
[1]
  Potency: inactive
[2]
  Potency: inactive

## CC(=O)O[C@@H]1CC2C(C)(C)C(=O)C=C[C@]2(C)C2CC[C@]3(C)C(=CC(=O)[C@@H]3c3ccoc3)[C@@]21C (some centres not stated)
[1]
  Potency: inactive
[2]
  Potency: inactive

## C/C=C(\C)C(=O)OCC1OC(OC2OC(CO)C(O)C(O)C2O)C(O)C(O)C1O (configuration not stated)
[1]
  Potency: inactive
[2]
  Potency: inactive

## CC1CCC2(C(=O)OC3OC(CO)C(O)C(O)C3O)CCC3(C)C(=CCC4C5(C)CCC(O)C(C)(CO)C5CCC43C)C2C1(C)O (configuration not stated)
[1]
  Potency: inactive
[2]
  Potency: inactive

## C[C@@]1(C(=O)O)CCC[C@@]2(C)C3=CC[C@H]4C[C@@]3(CC[C@H]12)CC4(O)CO (some centres not stated)
[1]
  Potency: inactive
[2]
  Potency: inactive

## C[C@@]12CC3(S(=O)(=O)O)OC(O1)[C@]1(COC(=O)c4ccccc4)[C@H]3C[C@]21O[C@@H]1O[C@H](CO)[C@@H](O)[C@H](O)[C@H]1O
[1]
  Potency: inactive
[2]
  Potency: inactive

## COc1cc(O)cc2c1C(=O)OC(C)CCCCCCC2 (configuration not stated)
[1]
  Potency: inactive
[2]
  Potency: inactive

## O=C(O)CC1CCC(c2ccc(NC(=O)c3nnc(Nc4ccc(F)c(F)c4)o3)cc2)CC1 (configuration not stated)
[1]
  Potency: inactive
[2]
  Potency: inactive

## COc1cc(O)cc(O[C@@H]2O[C@H](CO)[C@@H](O[C@@H]3OC[C@](O)(CO)[C@H]3O)[C@H](O)[C@H]2O)c1OC
[1]
  Potency: inactive
[2]
  Potency: inactive

## CC(C)C1CCC(C(=O)N[C@@H](Cc2ccccc2)C(=O)O)CC1 (some centres not stated)
[1]
  Potency: inactive
[2]
  Potency: inactive

## COc1ccc(/C=C/C(N)=O)cc1OC
[1]
  Potency: inactive
[2]
  Potency: inactive

## C/C=C/C=C/C=C/C(=O)O[C@@H]1C=C(CO)[C@](O)(CO)[C@@]2(C)CCCC(C)(C)[C@H]12
[1]
  Potency: inactive
[2]
  Potency: inactive

## C[C@@]1(O)[C@H](O)[C@@H](CO)O[C@H]1n1cnc2c(=O)[nH]c(N)nc21
[1]
  Potency: inactive
[2]
  Potency: inactive

## Nc1ncnc2c1C(=O)N(c1ccc(C3CCC(CC(=O)O)CC3)cc1)CCO2 (configuration not stated)
[1]
  Potency: inactive
[2]
  Potency: inactive

## Cc1cn(-c2cc(NC(=O)c3ccc(C)c(Nc4nccc(-c5cnccn5)n4)c3)cc(C(F)(F)F)c2)cn1
[1]
  Potency: inactive
[2]
  Potency: inactive

## CO[C@H]1c2cc(C(C)C)c(O)c(O)c2[C@@]23CCCC(C)(C)C2[C@@H]1OC3=O (some centres not stated)
[1]
  Potency: inactive
[2]
  Potency: inactive

## COC(=O)c1[nH]c(=O)c2ccccc2c1-c1ccc[nH]1
[1]
  Potency: inactive
[2]
  Potency: inactive

## C/C=C/C=C/C(O)=C1/C(=O)[C@]2(C)C(=O)[C@@](C)(O)[C@H]1[C@H]([C@@]1(C)OC(=O)C(C)=C1O)[C@H]2C(=O)CC/C=C/C
[1]
  Potency: inactive
[2]
  Potency: inactive

## COc1c(-c2ccc(O)cc2)cc(OC)c2c1oc1cc(O)c(OC3OC(CO)C(O)C3O)cc12 (configuration not stated)
[1]
  Potency: inactive
[2]
  Potency: inactive

## O=C(OCC1=CC(Cl)C(O)C(OC(=O)c2ccccc2)C1O)c1ccccc1 (configuration not stated)
[1]
  Potency: inactive
[2]
  Potency: inactive

## COC(=O)C1=CO[C@@H](O[C@@H]2O[C@H](CO)[C@@H](O)[C@H](O)[C@H]2O)C2C1CC(O)C2C (some centres not stated)
[1]
  Potency: inactive
[2]
  Potency: inactive

## C[C@]12CC/C(=N\OCC(=O)O)C=C1CC[C@@H]1[C@@H]2[C@@H](O)C[C@@]2(C)[C@H]1CC[C@]2(O)C(=O)CO
[1]
  Potency: inactive
[2]
  Potency: inactive

## Cc1c(O)cc2c(c1O)COC1(O)CCCOC21 (configuration not stated)
[1]
  Potency: inactive
[2]
  Potency: inactive

## CC(CCc1ccc(O)cc1)O[C@@H]1O[C@H](CO[C@@H]2OC(CO)[C@H](O)[C@H]2O)[C@@H](O)[C@H](O)[C@H]1O (some centres not stated)
[1]
  Potency: inactive
[2]
  Potency: inactive

## COC(=O)C1=CO[C@@H](O[C@@H]2O[C@H](CO)[C@@H](O)[C@H](O)[C@H]2O)[C@@H]2C(CO)=CC[C@H]12
[1]
  Potency: inactive
[2]
  Potency: inactive

## O=C(c1ccc(Cl)c([N+](=O)[O-])c1)N1CCN(c2ccccc2F)CC1
[1]
  Potency: inactive
[2]
  Potency: inactive

## C[C@H]1CC(=O)C2=C(C1)C(O)C(O)[C@@]1(O)[C@H]2C(=O)c2cccc(O)c2[C@@H]1O (some centres not stated)
[1]
  Potency: inactive
[2]
  Potency: inactive

## C[C@@H]1[C@H](O)[C@@H]2OC(=O)C3=C2[C@H](CCC3)[C@@]12C[C@@H](c1ccoc1)OC2=O
[1]
  Potency: inactive
[2]
  Potency: inactive

## C[C@]1(C2CCCC2)Cc2cc(OCC(=O)O)c(Cl)c(Cl)c2C1=O
[1]
  Potency: inactive
[2]
  Potency: inactive

## H-DPPDPDRFYGMM-NH2
[1]
  Potency: inactive
[2]
  Potency: inactive
